Experimental data published in ChEMBL document CHEMBL3988442, “University of Dundee, Small-Polar-MMV Screening Library” (2021).
Out of some 48,000 compounds screened, about 13,000 (27%) showed an effect of 50% or more. The list shows a part of the results.

tested on: Wolbachia pipientis; experiment: Anti-Wolbachia Cell-Based Screen; assay type: functional; parameters: scale not given: in the data most compounds retested in dose-response had high values; settings: 5 µM

Row | Compound | Percent Effect
1 | CN(C)c1nc2c(c(=O)[nH]1)CCN(C(=O)C1CCCO1)C2 (configuration not stated) | 4.175%
2 | Cc1ncsc1C(=O)N1CCN(Cc2ccccc2)CC1C (configuration not stated) | 4.154%
3 | CC(C)N1CCCCC1CCn1cnc2cc(C(F)(F)F)ccc2c1=O (configuration not stated) | 86.9%
4 | COc1ccc(C(CO)NC(=O)Nc2cccc(C#N)c2)cc1 (configuration not stated) | -8.791%
5 | CC(=O)N1CCN(C(=O)c2c(Cl)c3ccccc3n2C)CC1 | 8.743%
6 | Cc1noc(C)c1CC(=O)NCC(C(C)C)N1CCOCC1 (configuration not stated) | -3.487%
7 | Cc1cc(Nc2ccc(F)cn2)cc(C2CCCN2)n1 (configuration not stated) | 111.9%
8 | CNc1ncccc1CN1CCN(C)CC(C(=O)N(C)C)C1 (configuration not stated) | 106.5%
9 | CC(=O)c1c(F)cccc1N1CCC(Cc2cccnc2)CC1 | -2.782%
10 | CC(CO)CSc1ncnc2[nH]ncc12 (configuration not stated) | 8.493%
11 | Cc1nc(-c2ccc(CC(=O)N3CCN(C(=O)C(C)C)CC3)cc2)cs1 | -9.711%
12 | CN(C)c1nc2c(c(=O)[nH]1)CCN(C(=O)c1c[nH]c(=O)c(Cl)c1)C2 | 24.13%
13 | COc1cccc2c1OCC(C(=O)NCCc1nc3c(s1)CCC3)C2 (configuration not stated) | 3.483%
14 | Cc1cccc(COc2ccc(C(C)N)cc2)c1.Cl (configuration not stated) | 108.7%
15 | CCc1ccc(CNC(=O)N2CCN(Cc3cc(C)no3)CC2)s1 | 7.686%
16 | O=C(Nc1ccc(-c2cscn2)cc1)C1CCCN(Cc2ccon2)C1 (configuration not stated) | -5.748%
17 | COc1cn(-c2ccccc2)nc1C(=O)NCCCN1CCCC(C)C1 (configuration not stated) | 0.4079%
18 | CC(C)n1ccnc1C1CCN(C(=O)c2ccc(SCCO)cc2)CC1 | -4.655%
19 | Cc1ccc(NC(=O)c2nc3c(s2)CCCN3C(C)C)cn1 | 4.841%
20 | O=C(O)C(F)(F)F.O=C(O)C(F)(F)F.c1cc(CNCC2OCCc3cn(CC4CC4)nc32)cs1 (configuration not stated) | -9.045%
21 | O=C(c1ccc(OCC2CC2)nc1)N1CCCC(n2cncn2)C1 (configuration not stated) | -8.592%
22 | Cc1ccc(CNC(=O)C2CCN(C(=O)c3ccco3)CC2)n1C | 1.7%
23 | O=C(Nc1ccccc1OCCc1ccccn1)NC1CCOCC1 | -2.172%

Row | Compound | Percent Effect
24 | Cc1nn(C)c(C)c1NC(=O)CN1CCOC(Cn2cccn2)C1 (configuration not stated) | -5.215%
25 | COC(=O)c1cccn1C1CCN(C(=O)c2cn[nH]c2C)CC1 | 1.064%
26 | CCNC(=O)CCN1CCC(c2cc(N3CCOCC3)nc(C)n2)CC1 | 2.574%
27 | CC(C)N1CCCC2(CCN(Cc3noc(C4CCCC4)n3)C2)C1=O (configuration not stated) | 17.18%
28 | CC1CCc2nc(O)c(C(=O)NCCN(C)C)cc2C1 (configuration not stated) | 7.628%
29 | Cc1cnn(CC2CN(Cc3cccnc3)CCO2)c1 (configuration not stated) | 94.04%
30 | COC(C)C(=O)N(CC(N)=O)Cc1cccc(Oc2ccccc2)c1 (configuration not stated) | 2.959%
31 | CC(C)C(=O)N1CCN(Cc2cc(-c3ccncc3)nn2C)CC1 | -9.87%
32 | O=C(Nc1ccc(CCN2CCSCC2)cc1)NC1CC1 | -3.133%
33 | O=C(O)C(F)(F)F.O=C(O)C(F)(F)F.c1ccc(O[C@H]2CO[C@@]3(CCN(Cc4ccc5c(c4)OCO5)C3)C2)nc1 | 2.667%
34 | CS(=O)(=O)c1cnc(N2CCCC2)nc1C1CCN(C(=O)C2CC2)CC1 | 114.1%
35 | CC(C)(C)CC(=O)N1CCC(n2cc(C3(O)CCCC3)nn2)CC1 | 20.32%
36 | COc1ccc(CCNC2CCCN(c3ccc(C)nn3)C2)cc1 (configuration not stated) | -3.788%
37 | Cc1ccc(C(=O)N2CCCC(c3[nH]ncc3S(C)(=O)=O)C2)s1 (configuration not stated) | 93.28%
38 | Cc1cnccc1N1CCCN(C(=O)CCn2ccnc2C)CC1 | -14.43%
39 | CCn1nc(C)c(NC(=O)c2cc(NC(=O)C3CC3)n(C)n2)c1C | -7.543%
40 | CCCN1CCC(c2nc3ccc(-c4ccncc4)cn3n2)CC1.O=C(O)C(F)(F)F.O=C(O)C(F)(F)F | 100.7%
41 | CSCCC1c2nc[nH]c2CCN1Cc1ccnc2ccccc12 (configuration not stated) | 14.89%
42 | Cc1cc(N2CCCC(OC(=O)CCN3CCCC3=O)C2)nc(C)n1 (configuration not stated) | -12.05%
43 | OCCN1CCC(CNCCOCC(F)(F)F)CC1 | 0.8425%
44 | CN1CCCC2(CCN(C(=O)CCn3cncn3)C2)C1=O (configuration not stated) | -41.8%
45 | O=C(NCc1ccccn1)c1cncc(C2CCCN2)n1 (configuration not stated) | 138.1%
46 | CC(=O)c1ccc(N2CCCC(CO)(Cc3ccccc3C)C2)nc1 (configuration not stated) | -1.793%

Row | Compound | Percent Effect
47 | Cc1nc2ccccc2n1Cc1cc(C(=O)N(C)C2CCOC2)n[nH]1 (configuration not stated) | 98.82%
48 | CCC(NCCn1cccn1)C(=O)Nc1cc(C)on1 (configuration not stated) | -12.89%
49 | CCC1CN(C(=O)c2ccccc2N(C)C)CCN1C(C)C (configuration not stated) | -1.815%
50 | CCCc1nnc(N2CCN(Cc3ccccc3OC)CC2)o1 | 96.58%
51 | CCc1[nH]ncc1C(=O)N1CCCN(Cc2cnn(C)c2)CC1 | -4.439%
52 | COc1ccc(CN2CCSCC2)c(OC)c1 | -5.529%
53 | Cc1noc(Cl)c1CCC(=O)N1CCN(c2ncccn2)CC1 | 8.959%
54 | Cc1cc(-c2nn(C)c(Cl)c2CN2CCC3(CC2)[C@H](O)C[C@@H]3O)no1 | 0.9032%
55 | CC(CN1CCOCC1)NC(=O)c1cccc2cn[nH]c12 (configuration not stated) | 6.229%
56 | Cn1nccc1C1CCN(Cc2ccn(-c3ccccc3)n2)CC1 | -5.293%
57 | COc1ccc(C(=O)N2CCC3(CC2)c2ccccc2[C@@H](N)[C@@H]3O)cc1 | -1.286%
58 | Cn1cc(C2=NOC(C(=O)NC3(c4cccc(F)c4)CCCC3)C2)cn1 (configuration not stated) | 105.1%
59 | O=C(NCc1ccccc1)N1CCC2(CC(=O)N(c3ccccc3)C2)C1 (configuration not stated) | 115.5%
60 | Cn1cccc1C(=O)N1CC[C@H]2[C@@H]1CCC(=O)N2CC1CC1 | -7.905%
61 | O=C(c1cscn1)N1CC[C@H]2C[C@H](c3nnc(C4CC4)o3)O[C@@H]2C1 | 101.5%
62 | CC(C)N(Cc1ccccc1)C(=O)NCCNC(=O)c1cccnc1 | -12.62%
63 | COc1cccc(N2CCN(CCC(=O)NC3CCCCC3)CC2)c1 | 105.3%
64 | CNc1nc2c(c(C(=O)N3CCCC3)n1)CN(Cc1ccco1)CC2 | 133.6%
65 | CCN(C)CC1CCN(S(=O)(=O)c2cc(C)c(F)cc2Cl)C1 (configuration not stated) | 6.524%
66 | COc1ccccc1CC1CCCN(C(=O)c2cn[nH]c2C)C1 (configuration not stated) | -7.935%
67 | Cc1nc(N(C)C)nc(C)c1NS(=O)(=O)c1ccc(OC(F)(F)F)cc1 | 120.1%
